Experimental data reported in the supplement of paper PMC11732987, “Enantioselective OTUD7B fragment discovery through chemoproteomics screening and high-throughput optimisation” (Communications Chemistry, 2025).

Experiments:
Experiment in all cases: log2 ratio of Biotin-Ahx-Ub-VS probe labelling (fragment/DMSO); higher = less target engagement (more negative = stronger competition), active = hit call of the paper (q ≤ 0.05, log2 ratio ≤ -1)
Conditions in all cases: compound concentration: 200 uM; treatment time: 3 h
[1] = biological target: T1, USP19 (UniProt O94966)
T1 sequence (whole entry): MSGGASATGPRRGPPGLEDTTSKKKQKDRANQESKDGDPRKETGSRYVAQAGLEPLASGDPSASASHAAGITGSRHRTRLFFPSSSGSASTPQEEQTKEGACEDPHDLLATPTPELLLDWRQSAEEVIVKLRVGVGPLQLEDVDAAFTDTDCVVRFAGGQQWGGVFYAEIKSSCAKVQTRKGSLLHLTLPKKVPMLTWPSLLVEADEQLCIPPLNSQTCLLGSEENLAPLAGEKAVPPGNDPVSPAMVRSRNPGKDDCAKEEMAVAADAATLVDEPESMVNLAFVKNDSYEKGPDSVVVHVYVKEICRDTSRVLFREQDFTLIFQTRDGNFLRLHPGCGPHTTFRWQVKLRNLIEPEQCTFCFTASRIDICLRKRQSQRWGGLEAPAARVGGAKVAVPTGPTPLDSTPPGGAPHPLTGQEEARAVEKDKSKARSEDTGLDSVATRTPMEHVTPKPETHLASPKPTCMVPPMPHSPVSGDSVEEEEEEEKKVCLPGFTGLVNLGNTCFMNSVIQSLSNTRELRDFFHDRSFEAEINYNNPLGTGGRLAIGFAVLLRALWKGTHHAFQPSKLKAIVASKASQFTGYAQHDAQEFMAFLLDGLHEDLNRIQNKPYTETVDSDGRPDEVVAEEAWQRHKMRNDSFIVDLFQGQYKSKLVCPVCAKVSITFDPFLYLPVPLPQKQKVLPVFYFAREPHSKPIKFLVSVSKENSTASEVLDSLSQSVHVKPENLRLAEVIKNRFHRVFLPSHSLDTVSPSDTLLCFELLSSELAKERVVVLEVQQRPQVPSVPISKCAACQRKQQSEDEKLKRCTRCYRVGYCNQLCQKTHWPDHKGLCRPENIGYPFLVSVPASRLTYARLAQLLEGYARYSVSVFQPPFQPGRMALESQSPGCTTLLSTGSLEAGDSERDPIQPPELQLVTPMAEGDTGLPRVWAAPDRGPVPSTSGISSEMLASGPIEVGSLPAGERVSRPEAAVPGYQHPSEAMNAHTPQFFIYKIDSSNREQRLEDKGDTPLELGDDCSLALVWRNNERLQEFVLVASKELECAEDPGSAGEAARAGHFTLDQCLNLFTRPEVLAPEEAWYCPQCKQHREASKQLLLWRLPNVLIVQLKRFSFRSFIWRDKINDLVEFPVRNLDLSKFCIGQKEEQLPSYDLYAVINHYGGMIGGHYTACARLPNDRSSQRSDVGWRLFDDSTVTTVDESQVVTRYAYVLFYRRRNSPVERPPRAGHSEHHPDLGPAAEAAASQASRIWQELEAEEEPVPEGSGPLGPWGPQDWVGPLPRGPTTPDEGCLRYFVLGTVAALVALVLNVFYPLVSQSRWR
How it was run: (§1)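 Values give the average log2 ratio of fragment to vehicle, assessed by unpaired t-test on global-median-normalised Spectronaut label-free quantities. Proteins needed ≥2 unique peptides. HEK293T lysate (495 µg per sample) was treated in triplicate with fragment at 200 µM or vehicle for 3 h and then with Biotin-Ahx-Ub-VS at 0.5 µM final for 1 h. Labelled DUBs were NeutrAvidin-enriched, digested and run by diaPASEF LC-MS/MS.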

[2] = biological target: T2, USP22 (UniProt Q9UPT9)
T2 sequence (whole entry): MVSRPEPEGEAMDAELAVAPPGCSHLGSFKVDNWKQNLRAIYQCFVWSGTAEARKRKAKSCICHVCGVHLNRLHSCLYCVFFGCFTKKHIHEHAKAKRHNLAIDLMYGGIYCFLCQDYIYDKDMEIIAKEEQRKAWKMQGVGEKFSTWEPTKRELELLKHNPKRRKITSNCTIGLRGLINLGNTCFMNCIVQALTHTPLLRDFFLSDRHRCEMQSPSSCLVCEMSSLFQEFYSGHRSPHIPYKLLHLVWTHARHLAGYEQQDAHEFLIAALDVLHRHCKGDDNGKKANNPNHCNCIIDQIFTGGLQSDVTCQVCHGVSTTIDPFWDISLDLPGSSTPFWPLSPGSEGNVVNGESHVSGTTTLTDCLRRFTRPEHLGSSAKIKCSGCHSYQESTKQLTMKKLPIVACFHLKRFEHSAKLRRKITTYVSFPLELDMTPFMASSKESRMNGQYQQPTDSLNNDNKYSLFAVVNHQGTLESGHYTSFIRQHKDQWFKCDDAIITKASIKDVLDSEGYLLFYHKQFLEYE
How it was run: as §1

[3] = biological target: USP24 (UniProt Q9UPU5)
USP24, sequence (Q9UPU5 whole entry): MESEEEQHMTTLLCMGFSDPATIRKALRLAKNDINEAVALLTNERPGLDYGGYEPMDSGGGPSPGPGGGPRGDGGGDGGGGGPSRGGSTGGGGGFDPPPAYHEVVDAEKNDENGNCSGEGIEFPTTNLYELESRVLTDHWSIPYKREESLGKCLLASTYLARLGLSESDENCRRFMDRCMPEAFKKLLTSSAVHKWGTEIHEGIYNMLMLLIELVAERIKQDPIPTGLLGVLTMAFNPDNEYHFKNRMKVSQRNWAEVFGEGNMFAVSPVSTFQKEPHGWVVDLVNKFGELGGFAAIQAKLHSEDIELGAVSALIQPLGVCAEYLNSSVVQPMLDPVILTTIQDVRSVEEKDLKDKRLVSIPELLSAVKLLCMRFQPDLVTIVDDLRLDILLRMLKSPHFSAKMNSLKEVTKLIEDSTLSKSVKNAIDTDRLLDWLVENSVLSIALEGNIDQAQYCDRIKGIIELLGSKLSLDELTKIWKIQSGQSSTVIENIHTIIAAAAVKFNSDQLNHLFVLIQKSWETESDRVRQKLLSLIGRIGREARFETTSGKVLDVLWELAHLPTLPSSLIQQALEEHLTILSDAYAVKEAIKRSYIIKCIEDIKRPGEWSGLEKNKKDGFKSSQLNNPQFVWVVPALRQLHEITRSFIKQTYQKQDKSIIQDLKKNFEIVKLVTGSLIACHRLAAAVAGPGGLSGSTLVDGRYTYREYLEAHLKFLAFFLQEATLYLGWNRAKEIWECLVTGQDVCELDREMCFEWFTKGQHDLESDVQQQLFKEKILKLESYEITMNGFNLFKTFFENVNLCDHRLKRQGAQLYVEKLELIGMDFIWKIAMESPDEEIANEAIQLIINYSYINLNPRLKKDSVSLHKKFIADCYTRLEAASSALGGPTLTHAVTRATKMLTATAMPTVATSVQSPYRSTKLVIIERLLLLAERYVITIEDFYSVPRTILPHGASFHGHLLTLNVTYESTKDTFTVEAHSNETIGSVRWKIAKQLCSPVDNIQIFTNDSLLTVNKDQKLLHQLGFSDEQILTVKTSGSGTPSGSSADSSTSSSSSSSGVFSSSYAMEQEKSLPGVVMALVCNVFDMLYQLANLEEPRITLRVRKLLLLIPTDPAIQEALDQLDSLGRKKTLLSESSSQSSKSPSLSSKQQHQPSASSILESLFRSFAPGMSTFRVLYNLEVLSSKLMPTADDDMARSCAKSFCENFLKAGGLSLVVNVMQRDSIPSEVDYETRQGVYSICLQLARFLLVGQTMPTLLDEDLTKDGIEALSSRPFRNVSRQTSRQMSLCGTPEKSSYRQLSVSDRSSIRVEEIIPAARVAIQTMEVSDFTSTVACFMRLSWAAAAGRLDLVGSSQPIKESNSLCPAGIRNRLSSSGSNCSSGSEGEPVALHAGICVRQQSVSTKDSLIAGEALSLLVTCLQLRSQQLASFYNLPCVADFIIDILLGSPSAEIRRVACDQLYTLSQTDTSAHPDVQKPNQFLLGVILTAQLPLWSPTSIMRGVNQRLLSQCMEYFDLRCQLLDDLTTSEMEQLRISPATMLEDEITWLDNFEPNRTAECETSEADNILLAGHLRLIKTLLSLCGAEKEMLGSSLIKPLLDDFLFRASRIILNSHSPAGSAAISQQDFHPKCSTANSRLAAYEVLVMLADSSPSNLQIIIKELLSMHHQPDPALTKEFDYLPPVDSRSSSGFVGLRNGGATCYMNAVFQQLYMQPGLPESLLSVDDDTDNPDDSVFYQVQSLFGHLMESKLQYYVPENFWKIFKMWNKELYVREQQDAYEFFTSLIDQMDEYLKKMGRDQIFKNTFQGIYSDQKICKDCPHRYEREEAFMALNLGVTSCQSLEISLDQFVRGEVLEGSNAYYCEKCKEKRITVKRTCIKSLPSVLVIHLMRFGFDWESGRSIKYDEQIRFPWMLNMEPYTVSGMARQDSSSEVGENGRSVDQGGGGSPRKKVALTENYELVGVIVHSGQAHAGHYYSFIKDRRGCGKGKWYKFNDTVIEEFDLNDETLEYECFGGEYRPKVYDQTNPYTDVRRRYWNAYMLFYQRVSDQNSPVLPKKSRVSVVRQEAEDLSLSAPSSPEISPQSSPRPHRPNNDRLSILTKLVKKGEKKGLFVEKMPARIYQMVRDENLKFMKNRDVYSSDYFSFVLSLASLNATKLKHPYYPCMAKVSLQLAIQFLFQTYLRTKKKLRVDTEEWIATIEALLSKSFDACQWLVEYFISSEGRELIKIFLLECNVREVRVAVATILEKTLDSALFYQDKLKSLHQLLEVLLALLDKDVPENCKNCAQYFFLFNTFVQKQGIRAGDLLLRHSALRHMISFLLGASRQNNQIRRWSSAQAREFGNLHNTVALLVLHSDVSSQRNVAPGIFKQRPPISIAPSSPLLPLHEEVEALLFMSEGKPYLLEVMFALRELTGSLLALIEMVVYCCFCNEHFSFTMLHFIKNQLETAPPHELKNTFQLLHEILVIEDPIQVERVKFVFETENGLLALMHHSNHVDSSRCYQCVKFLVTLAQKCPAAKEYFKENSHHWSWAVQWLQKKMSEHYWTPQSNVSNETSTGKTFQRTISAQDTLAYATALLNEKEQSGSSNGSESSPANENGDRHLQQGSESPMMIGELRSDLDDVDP
How it was run: as §1

[4] = biological target: T3, USP25 (UniProt Q9UHP3)
T3 sequence (whole entry): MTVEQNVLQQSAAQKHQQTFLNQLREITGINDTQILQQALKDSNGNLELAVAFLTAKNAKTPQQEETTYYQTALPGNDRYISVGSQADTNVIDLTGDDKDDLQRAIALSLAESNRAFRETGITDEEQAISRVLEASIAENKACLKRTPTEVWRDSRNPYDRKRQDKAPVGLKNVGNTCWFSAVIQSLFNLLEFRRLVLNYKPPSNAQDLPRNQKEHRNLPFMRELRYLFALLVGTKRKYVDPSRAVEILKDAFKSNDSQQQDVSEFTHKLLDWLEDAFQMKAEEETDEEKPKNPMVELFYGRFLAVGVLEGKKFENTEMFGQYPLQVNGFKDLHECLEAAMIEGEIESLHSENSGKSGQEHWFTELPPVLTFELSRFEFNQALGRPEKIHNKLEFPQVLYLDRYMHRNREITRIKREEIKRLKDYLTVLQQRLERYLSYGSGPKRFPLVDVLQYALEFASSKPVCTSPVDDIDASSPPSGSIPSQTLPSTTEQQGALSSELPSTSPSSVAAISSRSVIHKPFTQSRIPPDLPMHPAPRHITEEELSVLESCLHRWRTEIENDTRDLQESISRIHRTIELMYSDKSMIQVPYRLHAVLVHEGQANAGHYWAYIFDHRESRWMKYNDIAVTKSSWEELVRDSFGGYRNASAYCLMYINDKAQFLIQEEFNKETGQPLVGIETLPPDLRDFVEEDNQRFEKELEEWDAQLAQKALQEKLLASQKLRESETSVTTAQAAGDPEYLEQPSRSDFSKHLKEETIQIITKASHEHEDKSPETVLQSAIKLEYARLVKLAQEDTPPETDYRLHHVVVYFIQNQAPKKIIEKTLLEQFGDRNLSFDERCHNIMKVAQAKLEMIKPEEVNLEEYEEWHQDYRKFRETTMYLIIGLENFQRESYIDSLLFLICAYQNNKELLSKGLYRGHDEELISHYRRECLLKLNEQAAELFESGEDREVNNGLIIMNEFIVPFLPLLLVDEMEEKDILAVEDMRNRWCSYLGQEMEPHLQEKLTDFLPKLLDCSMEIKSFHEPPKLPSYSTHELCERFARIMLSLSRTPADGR
How it was run: as §1

[5] = biological target: T4, USP28 (UniProt Q96RU2)
T4 sequence (whole entry): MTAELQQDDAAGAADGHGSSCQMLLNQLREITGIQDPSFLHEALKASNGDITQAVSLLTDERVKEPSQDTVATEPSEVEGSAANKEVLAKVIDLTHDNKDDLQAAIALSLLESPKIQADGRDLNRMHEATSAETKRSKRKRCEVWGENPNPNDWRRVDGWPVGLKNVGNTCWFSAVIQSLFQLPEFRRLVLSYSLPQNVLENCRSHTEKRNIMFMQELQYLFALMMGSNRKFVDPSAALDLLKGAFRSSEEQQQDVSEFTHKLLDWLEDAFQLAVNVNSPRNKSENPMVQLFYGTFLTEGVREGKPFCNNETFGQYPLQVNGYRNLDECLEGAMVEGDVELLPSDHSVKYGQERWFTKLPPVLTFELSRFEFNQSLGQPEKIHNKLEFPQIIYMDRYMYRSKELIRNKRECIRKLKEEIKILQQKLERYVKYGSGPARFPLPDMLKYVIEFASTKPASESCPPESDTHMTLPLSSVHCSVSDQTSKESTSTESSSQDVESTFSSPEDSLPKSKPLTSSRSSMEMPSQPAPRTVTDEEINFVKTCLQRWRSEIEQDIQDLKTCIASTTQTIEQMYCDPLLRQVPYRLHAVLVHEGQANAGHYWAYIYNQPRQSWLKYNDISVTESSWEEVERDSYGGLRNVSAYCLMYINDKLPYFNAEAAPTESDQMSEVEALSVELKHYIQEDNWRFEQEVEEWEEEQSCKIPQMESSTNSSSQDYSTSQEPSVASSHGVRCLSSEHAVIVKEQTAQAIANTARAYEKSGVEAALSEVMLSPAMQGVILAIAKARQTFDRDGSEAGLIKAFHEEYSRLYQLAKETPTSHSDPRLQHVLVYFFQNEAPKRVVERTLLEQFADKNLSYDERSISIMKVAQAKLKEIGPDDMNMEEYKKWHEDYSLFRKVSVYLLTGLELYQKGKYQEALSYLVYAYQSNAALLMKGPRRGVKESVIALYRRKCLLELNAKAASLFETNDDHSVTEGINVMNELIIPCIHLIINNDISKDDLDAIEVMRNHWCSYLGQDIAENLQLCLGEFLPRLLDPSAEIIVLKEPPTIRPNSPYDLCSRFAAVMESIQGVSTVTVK
How it was run: as §1

Measured: log2 ratio of Biotin-Ahx-Ub-VS probe labelling

Cc1cccc(C(CNC(=O)CCl)N2CCOCC2)c1.Cl (stereo not given)
inactive: [1] 0.101 | [2] -0.00636 | [3] 0.135 | [4] -0.355 | [5] -0.0645
